This is a sample that favours compounds with a hit; in the whole collection about 10% have one here.
LMNA splice mod – LMNA splicing modulation; HeLa LMNA splicing GFP/RFP minigene ratio, 48 h; Potency, µM (top dose mostly 46.1 µM), for inactives: at the highest dose ratio change, negative = inhibition, usual class: inhibitors; 200,000 compounds, 0.01% hits; AID 1487; active = well fitted inhibition curve with a large enough effect in the signal ratio, with a control signal flat, not every such curve was filed as active; inconclusive = small, poorly fitted or top-dose-only effect, or effect the other way, or a change in a side signal; the % refers to the signal ratio; also: potency is read from the fitted curve at half-maximal effect
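Read-out is the ratio of GFP to DsRed2 object intensity, acquired by 488 nm laser-scanning cytometry on HeLa lamin A-EGFP minigene reporter cells. Compound incubation 48 hrs at 37 °C in Opti-MEM with 2% FBS; DMSO 0.5% final.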
ALDH1A1 block – ALDH1A1 (human) enzyme inhibition | AID 1030 | Purified ALDH1A1, NADH fluorescence, propionaldehyde substrate | Potency, µM (titrated, usually from 75.3 µM), for the others: at the top dose activity, negative = inhibition, most hits filed as inhibitors | 220,000 compounds, 7.3% hits | P00352;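 also: potency is read from the fitted curve at half-maximal effect; plate controls were no enzyme wells and a reference inhibitor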
Target sequence (P00352 whole entry, looked up): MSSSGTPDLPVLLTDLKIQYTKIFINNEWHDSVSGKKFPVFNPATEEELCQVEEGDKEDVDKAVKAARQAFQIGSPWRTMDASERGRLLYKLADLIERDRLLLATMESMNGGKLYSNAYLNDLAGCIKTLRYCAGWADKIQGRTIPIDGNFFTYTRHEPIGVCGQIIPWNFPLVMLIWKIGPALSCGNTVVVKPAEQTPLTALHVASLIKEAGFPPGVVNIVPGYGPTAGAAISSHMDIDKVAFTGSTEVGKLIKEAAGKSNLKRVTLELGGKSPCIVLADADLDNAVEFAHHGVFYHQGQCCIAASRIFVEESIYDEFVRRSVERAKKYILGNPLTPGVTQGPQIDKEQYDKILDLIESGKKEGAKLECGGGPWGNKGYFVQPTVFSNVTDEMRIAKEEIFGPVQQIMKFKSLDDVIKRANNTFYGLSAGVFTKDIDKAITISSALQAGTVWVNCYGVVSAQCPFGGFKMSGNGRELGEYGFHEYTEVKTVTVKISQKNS
PNC assembly inh – inhibitors of perinucleolar compartment assembly | activity change (PNC), negative = inhibition, % at 10 µM | 140,000 compounds, 3.1% hits | PC3M PTB-GFP, PNC prevalence imaging, 16 h; stronger effect = lower value;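 active = readout at or below -70, meaning at least 70% loss of cells showing the perinucleolar compartment, a nuclear body marking cancer cells; inconclusive = readout between -30 and a set limit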;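 also: plate controls were DMSO wells for no effect and camptothecin positive control wells for full effect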
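Read-out is percentage of cells bearing a perinucleolar compartment, from automated 20x imaging of fixed, Hoechst-stained PC3M PTB-GFP cells. Cells were seeded 4 h, then exposed 16 h to compound (23 nl of library stock) in duplicate plates.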
HPGD inh – HPGD (human) dehydrogenase inhibition; Potency, µM, for the others: top-dose activity change, negative = inhibition, actives largely listed as inhibitors; 150,000 compounds, 4.3% hits; P15428; purified HPGD, NADH fluorescence kinetic, PGE2 substrate; AID 894; also: potency is read from the fitted curve at half-maximal effect
Target sequence (P15428 whole entry, looked up): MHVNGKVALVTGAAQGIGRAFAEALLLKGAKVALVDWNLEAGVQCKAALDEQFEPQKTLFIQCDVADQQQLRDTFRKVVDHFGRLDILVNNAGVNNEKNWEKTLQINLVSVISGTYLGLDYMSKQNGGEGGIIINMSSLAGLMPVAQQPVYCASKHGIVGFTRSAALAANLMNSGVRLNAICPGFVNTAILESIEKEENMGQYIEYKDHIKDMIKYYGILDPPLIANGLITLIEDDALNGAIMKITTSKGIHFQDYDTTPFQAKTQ
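20 nM HPGD preincubated 15 min at room temperature with compound in 50 mM Tris-HCl pH 8, 0.01% Tween 20. Started with 1 mM NAD+ and 30 uM prostaglandin E2; NADH fluorescence (360/450 nm) read 5 times over 30-s intervals, last minus first.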
ALOX12 inhib – blocks human 12-lipoxygenase activity; P18054; purified 12-hLO, xylenol orange hydroperoxide absorbance; Potency, µM (highest dose often 57.1 µM), without a hit: at the top dose activity change, negative = inhibition, hits mostly inhibitors; 150,000 compounds, 0.12% hits; active = well fitted inhibition curve with a large enough effect; inconclusive = small, poorly fitted or top-dose-only effect; also: potency is read from the fitted curve at half-maximal effect; nearly all actives have a fitted effect of over 55% in size
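Hydroperoxide formation by human 12-lipoxygenase from 40 uM arachidonic acid was followed colorimetrically via ferric-xylenol orange complex, using the 573/405 nm absorbance ratio. Enzyme concentration was 150 nM, with 30 min reaction at room temperature.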
Numbers without * were called inactive; ? = inconclusive; . = no result shown; [ ] = dose if it differs, or a comment. Unless noted, calls follow the shape of the dose curve; as a rule, active = well fitted inhibition curve with a large enough effect (not every such curve was filed as active); inconclusive = small, poorly fitted or top-dose-only effect, or another doubt; inactive = no such curve, though single readings can be large or run the other way. Unless noted, % is scaled to controls: 0 for no effect and ±100 for the full control effect.

SMILES	LMNA splice mod	ALDH1A1 block	PNC assembly inh	HPGD inh	ALOX12 inhib
CCOC(=O)Nc1nc(-c2ccccc2)c(C(=O)c2ccccc2)s1	?	?	-82.9*	-18.5%	-1.7%
COCCN1C(=O)/C(=C/c2cc3c(cc2Br)OCO3)NC1=S	?	0.199µM*	.	.	.
CCOC(=O)CCNC(=O)c1ccccc1Br	2.9%	4.3%	-0.3	17.8µM*	0.7%
COc1cc(N2C(=O)C=CC2=O)c(OC)cc1Cl	.	8.91µM*	.	.	.
COc1ccc(C2SCCN2C(=S)Nc2ccc(F)cc2)cc1 (stereo unspecified)	?	?	8.6	-18.0%	-8.0%
COc1ccc(CC(=O)NCCC2=CCCCC2)cc1	-3.7%[46 µM]	23.8µM*	.	.	.
Cc1cc(=O)n(Cc2ccc(Cl)cc2)c2c1c(C)nn2-c1ccccc1	4.5%[46 µM]	.	.	.	.
CCOC(=O)OCC1C=C[C@H](c2cc(-c3ccccc3)ccc2O)C(c2ccc(C(C)=O)cc2)O1 (stereo partly specified)	.	5.8%[13.5 µM]	.	.	.
CC(=O)NC(NC(C)=O)c1ccc(N(C)C)cc1	-6.1%	2.24µM*	27.4	-6.7%	15.2%
O=C(N/N=C/c1cccc([N+](=O)[O-])c1)C1CC(=O)N(c2ccc(Cl)cc2)C1 (stereo unspecified)	-4.5%	-4.7%	-16.9	-12.8%	-20.9%
CCc1nnc(NS(=O)(=O)c2ccc(N=Cc3c(C)[nH]n(-c4ccc(Cl)cc4)c3=O)cc2)s1	-4.3%	?	0.0	?	-2.2%
Cc1cccc(-n2ncc(C(=O)NCc3ccc4c(c3)OCO4)c2C2CCN(C(=O)OC(C)(C)C)CC2)c1	-17.0%[46 µM]	.	.	.	.
CCn1c2c(c(=O)n3ncc(C(=O)N4CCN(c5ccc(Cl)cc5)CC4)c13)CN(Cc1ccc(OC)cc1)CC2	-15.6%[46 µM]	.	.	.	.
CCOC(=O)c1ccccc1NC(=O)N1CCC(CN2CCCCC2)CC1	-7.0%[46 µM]	.	.	.	.
CC(C)CC1(C(=O)NCC2CC2)C=CCN1C(=O)c1ccccc1 (stereo unspecified)	.	25.1µM*	.	17.8µM*	-7.4%
COC(=O)N1CCC2(CCN(Cc3ccccc3)CC2)CC1	.	4.6%	.	-5.3%	1.4%
O=C(CCCc1ccccc1)Nc1ccc2c(c1)OCCO2	.	-6.2%	.	.	.
O=C(O)C1(O)CC(O)C(O)C(O)C1 (stereo unspecified)	?	-6.4%	.	-5.2%	6.4%
CSc1ccccc1NC(=O)CN(C)CC(=O)Nc1cc(C)ccc1C	-10.1%	-17.1%	14.1	-7.3%	-0.6%
COCCn1c(C)cc(C(=O)COc2cccnc2[N+](=O)[O-])c1C	1.9%[46 µM]	5.62µM*	.	.	.
O=C(Nc1nc2c(s1)CCCC2)c1cccc(S(=O)(=O)N2CCCc3ccccc32)c1	?	?	?	?	0.8%
O=C(NCc1ccc(F)cc1)c1ccc(CS(=O)(=O)Cc2ccc(F)cc2)o1	?	-0.2%	17.2	-0.9%	-8.2%
CCOC(=O)Nc1ccc(NS(=O)(=O)c2ccc(C)cc2)cc1	?	?	24.5	-12.0%	-6.1%
COc1cccc(/C=N/NC(=O)c2cc3c(OC)c(OC)ccc3[nH]2)c1OC	?	?	-83.6*	?	-2.5%
Cc1nnc(N/N=C/c2ccc(-c3ccc(Br)cc3)o2)n1N	-1.1%[46 µM]	7.94µM*	.	.	.
SMILES	LMNA splice mod	ALDH1A1 block	PNC assembly inh	HPGD inh	ALOX12 inhib
O=C(Cn1c(Cc2ccccc2)nc2ccccc21)NCc1ccc2c(c1)OCO2	-11.6%	15.8µM*	-25.0	-4.2%	-1.4%
CCOC(=O)N1CCC(N2C(=O)c3ccccc3C2Nc2ccc(C)cc2)CC1 (stereo unspecified)	-2.1%	31.6µM*	42.7	-5.4%	-16.1%
O=C(NCc1cccs1)c1ccc(Cl)s1	-8.8%	10.1%	-3.4	15.8µM*	3.6%
Cc1cccc(/C=C/C(=O)c2cc(Br)ccc(=O)c2O)c1	?	20µM*	-4.4	-26.1%	?
N[C@@H](Cn1cc(F)c(=O)[nH]c1=O)C(=O)O	.	-5.4%	.	-7.6%	-3.3%
O=[N+]([O-])c1ccc(C(=S)N2CCN(Cc3ccccc3)CC2)cc1	?	14.1µM*	-26.8	-21.7%	2.0%
O=C(N/N=C/c1c(O)n(Cc2ccccc2)c(=O)c2ccccc12)c1cccnc1	?	10µM*	.	.	.
Cc1ccccc1N(CC(=O)N/N=C/c1cc(Br)c(C)o1)S(C)(=O)=O	-14.0%	?	-24.7	-8.9%	-1.1%
CCCCCC(=O)NC(=S)NNC(=O)CC	-11.4%	?	-8.6	-8.3%	-5.1%
CCOC(=O)CCCCC(=O)c1[nH]c(=O)[nH]c1CSCCO	-2.7%	-14.3%	-6.1	-11.1%	4.8%
O=C(CSc1nnc(Cc2ccccc2)o1)N1CCc2ccccc21	-5.7%	8.8%	22.2	1.6%	0.9%
COc1cc(/C=C2\N=C3CCCCCN3C2=O)ccc1O	-0.1%	?	?	-28.2%	-8.1%
c1ccc2c(NCCN3CCOCC3)nc(-c3ccoc3)nc2c1	0.5%	3.1%	.	.	.
O=C(Nc1ccc(F)cc1)C(c1ccccc1)N1CCN(S(=O)(=O)c2ccccc2)CC1 (stereo unspecified)	-14.9%	10µM*	-11.7	-9.3%	-1.9%
COc1ccc(NC(=O)Cn2c(=O)cc(C)c3c(C)nn(C)c32)cc1	20.7%[46 µM]	.	.	.	.
CC(=O)N1CCN(c2ccc(NCc3ccc(C)s3)cc2)CC1	2.1%	25.1µM*	?	-14.7%	11.2µM*
CCNS(=O)(=O)c1ccc(CCC(=O)NC2CCCC2)cc1	3.8%	7.2%	-25.1	-10.8%	-0.1%
Cc1cccc(N2CCN(S(=O)(=O)c3cc(C(=O)Nc4ccc(Oc5ccccc5)cc4)ccc3F)CC2)c1C	-17.5%[46 µM]	.	.	.	.
Nn1c(Cc2cccc3ccccc23)nnc1SC1CCOC1=O (stereo unspecified)	-1.5%	-2.3%	?	-6.9%	-3.0%
Cc1ccc(/C=C/C(=O)NC2CCCCCCC2)o1	-4.4%	3.55µM*	30.2	3.55µM*	0.3%
COc1cccc(-c2nc(NC3CCNCC3)c3ccccc3n2)c1	?	31.6µM*	.	.	.
Cn1c(C(=O)O)cc2cc(F)ccc21	2.9%	?	?	?	2.3%
CCCCc1ccc(NC(=O)CC(C)(C)C)cc1	1.6%	9.9%	44.1	14.1µM*	2.6%
c1ccc(Nc2nc(N3CCNCC3)nc(N3CCOCC3)n2)cc1	-13.2%	-10.2%	-100.0*	-3.4%	2.5%
CC1(C)CC(=O)C(C(C2=C(O)CC(C)(C)CC2=O)c2ccc(Br)s2)C(=O)C1 (stereo unspecified)	?	3.55µM*	-0.9	1.41µM*	-28.4%

Screening data: PubChem BioAssay, National Center for Advancing Translational Sciences (NCATS)
